# Laboratory results reported in the supplement of paper PMC8728848.
# Shown is part of a subset that was picked to be rich in the strongest signals.
# Tests used:
# Assay in all cases: glycan array binding signal (z-score within array); higher = stronger binding
# Settings in all cases: glycan notation: IUPAC condensed, linker removed
# [1] = biological target: Fuc(a1-2)Gal(b1-3)GalNAc(a1-3)[Fuc(a1-2)]Gal(b1-4)GlcNAc
# Method in brief: (§1)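 Columns mapping to the same glycan were averaged after glycan names were converted to IUPAC-condensed notation. The data come from 3228 arrays in the Consortium for Functional Glycomics database, limited to those with an available protein sequence. Binding is reported as a within-array Z-score averaged across arrays of one protein sequence and across linkers.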
# [2] = biological target: Fuc(a1-2)Gal(b1-3)GlcNAc(b1-3)Gal(b1-4)Glc
# Method in brief: as §1
# [3] = biological target: Fuc(a1-2)Gal(b1-3)GlcNAc6S
# Method in brief: as §1
# [4] = biological target: Fuc(a1-2)Gal(b1-4)GlcNAc(b1-2)Man(a1-3)[Fuc(a1-2)Gal(b1-4)GlcNAc(b1-2)Man(a1-6)]Man(b1-4)GlcNAc(b1-4)[Fuc(a1-6)]GlcNAc
# Method in brief: as §1
# [5] = biological target: Fuc(a1-2)Gal6S(b1-3)GlcNAc6S
# Method in brief: as §1
# [6] = biological target: Fuc(a1-2)[Gal(a1-3)]Gal(b1-4)GlcNAc(b1-2)Man
# Method in brief: as §1
# [7] = biological target: Fuc(a1-2)[GalNAc(a1-3)]Gal(b1-3)GalNAc(a1-3)[Fuc(a1-2)]Gal(b1-4)GlcNAc
# Method in brief: as §1
# [8] = biological target: Fuc(a1-2)[GalNAc(a1-3)]Gal(b1-3)GlcNAc(b1-2)Man(a1-3)[Fuc(a1-2)[GalNAc(a1-3)]Gal(b1-3)GlcNAc(b1-2)Man(a1-6)]Man(b1-4)GlcNAc(b1-4)GlcNAc
# Method in brief: as §1
# [9] = biological target: Fuc(a1-2)[GalNAc(a1-3)]Gal(b1-4)GlcNAc(b1-6)GalNAc
# Method in brief: as §1
# [10] = biological target: Fuc(a1-3)[Gal(b1-4)]GlcNAc(b1-3)Gal(b1-3)[Fuc(a1-4)]GlcNAc
# Method in brief: as §1
# [11] = biological target: Fuc(a1-3)[GalNAc(b1-4)]GlcNAc6S
# Method in brief: as §1
# [12] = biological target: Gal(a1-3)Gal(b1-3)GlcNAc(b1-6)GalNAc
# Method in brief: as §1
# [13] = biological target: Gal(a1-3)Gal(b1-4)[Fuc(a1-3)]GlcNAc
# Method in brief: as §1
# [14] = biological target: Gal(b1-3)GalNAc(b1-4)[Neu5Ac(a2-3)]Gal(b1-4)Glc
# Method in brief: as §1
# [15] = biological target: Gal(b1-3)GlcNAc(b1-3)Gal(b1-4)GlcNAc(b1-6)[Gal(b1-3)GlcNAc(b1-3)]Gal(b1-4)Glc
# Method in brief: as §1
# [16] = biological target: Gal(b1-3)GlcNAc(b1-3)Gal(b1-4)[Fuc(a1-3)]GlcNAc
# Method in brief: as §1
# [17] = biological target: Gal(b1-4)GlcNAc(b1-2)Man(a1-3)[Gal(b1-4)GlcNAc(b1-2)Man(a1-6)]Man(b1-4)GlcNAc(b1-4)[Fuc(a1-6)]GlcNAc
# Method in brief: as §1
# [18] = biological target: Gal(b1-4)GlcNAc(b1-2)[Gal(b1-4)GlcNAc(b1-6)]Man(a1-6)[Gal(b1-4)GlcNAc(b1-2)Man(a1-3)]Man(b1-4)GlcNAc(b1-4)GlcNAc
# Method in brief: as §1
# [19] = biological target: Gal(b1-4)GlcNAc(b1-3)Gal(b1-4)Glc
# Method in brief: as §1
# [20] = biological target: Gal(b1-4)GlcNAc(b1-3)Gal(b1-4)GlcNAc(b1-3)Gal(b1-4)GlcNAc(b1-2)Man(a1-3)[Gal(b1-4)GlcNAc(b1-3)Gal(b1-4)GlcNAc(b1-3)Gal(b1-4)GlcNAc(b1-2)Man(a1-6)]Man(b1-4)GlcNAc(b1-4)GlcNAc
# Method in brief: as §1
# [21] = biological target: Gal(b1-4)GlcNAc(b1-3)Gal(b1-4)GlcNAc(b1-3)Gal(b1-4)GlcNAc(b1-3)Gal(b1-4)GlcNAc(b1-2)Man(a1-3)[Gal(b1-4)GlcNAc(b1-3)Gal(b1-4)GlcNAc(b1-3)Gal(b1-4)GlcNAc(b1-3)Gal(b1-4)GlcNAc(b1-2)Man(a1-6)]Man(b1-4)GlcNAc(b1-4)GlcNAc
# Method in brief: as §1
# [22] = biological target: Gal(b1-4)GlcNAc(b1-3)Gal(b1-4)GlcNAc(b1-3)Gal(b1-4)GlcNAc(b1-3)Gal(b1-4)GlcNAc(b1-2)Man(a1-3)[Gal(b1-4)GlcNAc(b1-3)Gal(b1-4)GlcNAc(b1-3)Gal(b1-4)GlcNAc(b1-3)Gal(b1-4)GlcNAc(b1-2)Man(a1-6)]Man(b1-4)GlcNAc(b1-4)[Fuc(a1-6)]GlcNAc
# Method in brief: as §1
# [23] = biological target: Gal(b1-4)GlcNAc(b1-3)Gal(b1-4)GlcNAc(b1-6)[Gal(b1-3)]GalNAc
# Method in brief: as §1
# [24] = biological target: Gal(b1-4)GlcNAc(b1-6)GalNAc
# Method in brief: as §1
binder,measurement,setting,value
"YghJ (Escherichia coli), E3PJ90 (protein) MNKKFKYKKSLLAAILSATLLAGCDGGGSGSSSDTPPVDSGTGSLPEVKPDPTPNPEPTPEPTPDPEPTPEPIPDPEPTPEPEPEPVPTKTGYLTLGGSQRVTGATCNGESSDGFTFKPGEDVTCVAGNTTIATFNTQSEAARSLRAVEKVSFSLEDAQELAGSDDKKSNAVSLVTSSNSCPANTEQVCLTFSSVIESKRFDSLYKQIDLAPEEFKKLVNEEVENNAATDKAPSTHTSPVVPVTTPGTKPDLNASFVSANAEQFYQYQPTEIILSEGRLVDSQGYGVAGVNYYTNSGRGVTGENGEFSFSWGEAISFGIDTFELGSVRGNKSTIALTELGDEVRGANIDQLIHRYSTTGQNNTRVVPDDVRKVFAEYPNVINEIINLSLSNGATLGEGEQVVNLPNEFIEQFNTGQAKEIDTAICAKTDGCNEARWFSLTTRNVNDGQIQGVINKLWGVDTNYKSVSKFHVFHDSTNFYGSTGNARGQAVVNISNAAFPILMARNDKNYWLAFGEKRAWDKNELAYITEAPSIVRPENVTRETASFNLPFISLGQVGDGKLMVIGNPHYNSILRCPNGYSWNGGVNKDGQCTLNSDPDDMKNFMENVLRYLSNDRWLPDAKSSMTVGTNLETVYFKKHGQVLGNSAPFAFHKDFTGITVKPMTSYGNLNPDEVPLLILNGFEYVTQWGSDPYSIPLRADTSKPKLTQQDVTDLIAYMNKGGSVLIMENVMSNLKEESASGFVRLLDAAGLSMALNKSVVNNDPQGYPDRVRQRRSTPIWVYERYPAVDGKPPYTIDDTTKEVIWKYQQENKPDDKPKLEVASWQEEVEGKQVTQFAFIDEADHKTPESLAAAKQRILDAFPGLEVCKDSDYHYEVNCLEYRPGTDVPVTGGMYVPQYTQLDLSADTAKAMLQAADLGTNIQRLYQHELYFRTNGRQGERLNSVDLERLYQNMSVWLWNETKYRYEEGKEDELGFKTFTEFLNCYTNNAYVGTQCSAELKKSLIDNKMIYGEESSKAGMMNPSYPLNYMEKPLTRLMLGRSWWDLNIKVDVEKYPGVVNTNGETVTQNINLYSAPTKWFAGNMQSTGLWAPAQQEVSIESKSTVPVTVTVALADDLTGREKHEVSLNRPPRVTKTYDLKANDKVTFKVPYGGLIYIKGDSKEVQSADFTFTGVVKAPFYKDGKWQHDLNSPAPLGELESASFVYTTPKKNLNASNYTGGLEQFANDLDTFASSMNDFYGRDSEDGKHRMFTYKNLPGHKHRFANDVQISIGDAHSGYPVMNSSFSPNSTTLPTTPLNDWLIWHEVGHNAAETPLTVPGATEVANNVLALYMQDRYLGKMNRVADDITVAPEYLEESNGQAWARGGAGDRLLMYAQLKEWAEKNFDIKKWYPDGTPLPEFYSEREGMKGWNLFQLMHRKARGDEVSNDKFGGKNYCAESNGNAADTLMLCASWVAQTDLSEFFKKWNPGANAYQLPGASEMSFEGGVSQSAYNTLASLDLPKPEQGPETINQVTEHKMSAE",glycan array binding signal (z-score),[1],-1.47
same,glycan array binding signal (z-score),[2],-0.678
same,glycan array binding signal (z-score),[3],2.47
same,glycan array binding signal (z-score),[4],-0.129
same,glycan array binding signal (z-score),[5],3.49
same,glycan array binding signal (z-score),[6],-1.3
same,glycan array binding signal (z-score),[7],-0.92
same,glycan array binding signal (z-score),[8],0.546
same,glycan array binding signal (z-score),[9],0.95
same,glycan array binding signal (z-score),[10],2.74
same,glycan array binding signal (z-score),[11],0.125
same,glycan array binding signal (z-score),[12],0.282
same,glycan array binding signal (z-score),[13],-2.21
same,glycan array binding signal (z-score),[14],-0.276
same,glycan array binding signal (z-score),[15],1.23
same,glycan array binding signal (z-score),[16],2.4
same,glycan array binding signal (z-score),[17],2.37
same,glycan array binding signal (z-score),[18],0.576
same,glycan array binding signal (z-score),[19],0.172
same,glycan array binding signal (z-score),[20],0.559
same,glycan array binding signal (z-score),[21],-0.172
same,glycan array binding signal (z-score),[22],2.84
same,glycan array binding signal (z-score),[23],-0.193
same,glycan array binding signal (z-score),[24],-0.103
